Experimental data taken from the supplement of paper PMC7411054.
Structures can show the parent of a compound that is named as a salt.

Legend:
Experiment in all cases: phenotypically active (imaging signature differs from DMSO and reproducible) at any of 0.3-9 uM (binary (1 = active, 0 = inactive)); higher = active
Conditions in all cases: treatment time: 24 h
A549-ACTB-RAB5A = system: A549-ACTB-RAB5A
Method in brief: (§1)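 The reporter lines, fifteen in total and built by gene editing in A549, HepG2 and WPMY1 cells, used BFP for segmentation alongside GFP and RFP/FusionRed markers. Each was treated at 0.3, 1, 3 or 9 µM for 24 h in four wells and then imaged live, with live-cell features normalised to solvent control wells. Deviation meant ≥3 of 4 wells beyond the 95th percentile of control Euclidean distances; reproducibility meant a median replicate Pearson correlation above the 95th percentile of non-replicates. Only conditions meeting both were scored as phenotypically active.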

A549-CANX-COX4 = system: A549-CANX-COX4
Method in brief: as §1

A549-GM130-SQSTM1 = system: A549-GM130-SQSTM1
Method in brief: as §1

A549-TP53BP1-CLTA = system: A549-TP53BP1-CLTA
Method in brief: as §1

A549-TUBA1B-RELA = system: A549-TUBA1B-RELA
Method in brief: as §1

HepG2-ACTB-RAB5A = system: HepG2-ACTB-RAB5A
Method in brief: as §1

HepG2-CANX-COX4 = system: HepG2-CANX-COX4
Method in brief: as §1

HepG2-GM130-SQSTM1 = system: HepG2-GM130-SQSTM1
Method in brief: as §1

HepG2-TP53BP1-CLTA = system: HepG2-TP53BP1-CLTA
Method in brief: as §1

HepG2-TUBA1B-RELA = system: HepG2-TUBA1B-RELA
Method in brief: as §1

WPMY1-ACTB-RAB5A = system: WPMY1-ACTB-RAB5A
Method in brief: as §1

WPMY1-CANX-COX4 = system: WPMY1-CANX-COX4
Method in brief: as §1

WPMY1-GM130-SQSTM1 = system: WPMY1-GM130-SQSTM1
Method in brief: as §1

WPMY1-TP53BP1-CLTA = system: WPMY1-TP53BP1-CLTA
Method in brief: as §1

WPMY1-TUBA1B-RELA = system: WPMY1-TUBA1B-RELA
Method in brief: as §1

Measured: phenotypically active

C[N+](C)(C)CCOC(N)=O [Carbamoylcholine chloride]
inactive: A549-ACTB-RAB5A 0 | A549-CANX-COX4 0 | A549-GM130-SQSTM1 0 | A549-TP53BP1-CLTA 0 | A549-TUBA1B-RELA 0 | HepG2-ACTB-RAB5A 0 | HepG2-CANX-COX4 0 | HepG2-GM130-SQSTM1 0 | HepG2-TP53BP1-CLTA 0 | HepG2-TUBA1B-RELA 0 | WPMY1-ACTB-RAB5A 0 | WPMY1-CANX-COX4 0 | WPMY1-GM130-SQSTM1 0 | WPMY1-TP53BP1-CLTA 0 | WPMY1-TUBA1B-RELA 0

Cc1cc(C(=O)NNCc2ccccc2)no1 [isocarboxazid]
inactive: A549-ACTB-RAB5A 0 | A549-CANX-COX4 0 | A549-GM130-SQSTM1 0 | A549-TP53BP1-CLTA 0 | A549-TUBA1B-RELA 0 | HepG2-ACTB-RAB5A 0 | HepG2-CANX-COX4 0 | HepG2-GM130-SQSTM1 0 | HepG2-TP53BP1-CLTA 0 | HepG2-TUBA1B-RELA 0 | WPMY1-ACTB-RAB5A 0 | WPMY1-CANX-COX4 0 | WPMY1-GM130-SQSTM1 0 | WPMY1-TP53BP1-CLTA 0 | WPMY1-TUBA1B-RELA 0

CCN[C@H]1C[C@H](C)S(=O)(=O)c2sc(S(N)(=O)=O)cc21 [dorzolamide]
inactive: A549-ACTB-RAB5A 0 | A549-CANX-COX4 0 | A549-GM130-SQSTM1 0 | A549-TP53BP1-CLTA 0 | A549-TUBA1B-RELA 0 | HepG2-ACTB-RAB5A 0 | HepG2-CANX-COX4 0 | HepG2-GM130-SQSTM1 0 | HepG2-TP53BP1-CLTA 0 | HepG2-TUBA1B-RELA 0 | WPMY1-ACTB-RAB5A 0 | WPMY1-CANX-COX4 0 | WPMY1-GM130-SQSTM1 0 | WPMY1-TP53BP1-CLTA 0 | WPMY1-TUBA1B-RELA 0

O=C(O)c1cc(/N=N/c2ccc(O)c(C(=O)O)c2)ccc1O [olsalazine]
inactive: A549-ACTB-RAB5A 0 | A549-CANX-COX4 0 | A549-GM130-SQSTM1 0 | A549-TP53BP1-CLTA 0 | A549-TUBA1B-RELA 0 | HepG2-ACTB-RAB5A 0 | HepG2-CANX-COX4 0 | HepG2-GM130-SQSTM1 0 | HepG2-TP53BP1-CLTA 0 | HepG2-TUBA1B-RELA 0 | WPMY1-ACTB-RAB5A 0 | WPMY1-CANX-COX4 0 | WPMY1-GM130-SQSTM1 0 | WPMY1-TP53BP1-CLTA 0 | WPMY1-TUBA1B-RELA 0

CC(C)Cn1c(=O)n(C)c(=O)c2[nH]cnc21
inactive: A549-ACTB-RAB5A 0 | A549-CANX-COX4 0 | A549-GM130-SQSTM1 0 | A549-TP53BP1-CLTA 0 | A549-TUBA1B-RELA 0 | HepG2-ACTB-RAB5A 0 | HepG2-CANX-COX4 0 | HepG2-GM130-SQSTM1 0 | HepG2-TP53BP1-CLTA 0 | HepG2-TUBA1B-RELA 0 | WPMY1-ACTB-RAB5A 0 | WPMY1-CANX-COX4 0 | WPMY1-GM130-SQSTM1 0 | WPMY1-TP53BP1-CLTA 0 | WPMY1-TUBA1B-RELA 0

COc1cc2c(NC3CCN(C)CC3)nc(N3CCCN(C)CC3)nc2cc1OCCCN(C)C
inactive: A549-ACTB-RAB5A 0 | A549-CANX-COX4 0 | A549-GM130-SQSTM1 0 | A549-TP53BP1-CLTA 0 | A549-TUBA1B-RELA 0 | HepG2-ACTB-RAB5A 0 | HepG2-CANX-COX4 0 | HepG2-GM130-SQSTM1 0 | HepG2-TP53BP1-CLTA 0 | HepG2-TUBA1B-RELA 0 | WPMY1-ACTB-RAB5A 0 | WPMY1-CANX-COX4 0 | WPMY1-GM130-SQSTM1 0 | WPMY1-TP53BP1-CLTA 0 | WPMY1-TUBA1B-RELA 0

CCCCN1C[C@H](O)[C@@H](O)[C@H](O)[C@H]1CO [Miglustat hydrochloride]
inactive: A549-ACTB-RAB5A 0 | A549-CANX-COX4 0 | A549-GM130-SQSTM1 0 | A549-TP53BP1-CLTA 0 | A549-TUBA1B-RELA 0 | HepG2-ACTB-RAB5A 0 | HepG2-CANX-COX4 0 | HepG2-GM130-SQSTM1 0 | HepG2-TP53BP1-CLTA 0 | HepG2-TUBA1B-RELA 0 | WPMY1-ACTB-RAB5A 0 | WPMY1-CANX-COX4 0 | WPMY1-GM130-SQSTM1 0 | WPMY1-TP53BP1-CLTA 0 | WPMY1-TUBA1B-RELA 0

Cc1ccc(Nc2nnc(-c3ccc([N+](=O)[O-])cc3)o2)cc1Cl
inactive: A549-ACTB-RAB5A 0 | A549-CANX-COX4 0 | A549-GM130-SQSTM1 0 | A549-TP53BP1-CLTA 0 | A549-TUBA1B-RELA 0 | HepG2-ACTB-RAB5A 0 | HepG2-CANX-COX4 0 | HepG2-GM130-SQSTM1 0 | HepG2-TP53BP1-CLTA 0 | HepG2-TUBA1B-RELA 0 | WPMY1-ACTB-RAB5A 0 | WPMY1-CANX-COX4 0 | WPMY1-GM130-SQSTM1 0 | WPMY1-TP53BP1-CLTA 0 | WPMY1-TUBA1B-RELA 0

O=P(O)(O)C(O)(Cn1ccnc1)P(=O)(O)O [zoledronic-acid]
inactive: A549-ACTB-RAB5A 0 | A549-CANX-COX4 0 | A549-GM130-SQSTM1 0 | A549-TP53BP1-CLTA 0 | A549-TUBA1B-RELA 0 | HepG2-ACTB-RAB5A 0 | HepG2-CANX-COX4 0 | HepG2-GM130-SQSTM1 0 | HepG2-TP53BP1-CLTA 0 | HepG2-TUBA1B-RELA 0 | WPMY1-ACTB-RAB5A 0 | WPMY1-CANX-COX4 0 | WPMY1-GM130-SQSTM1 0 | WPMY1-TP53BP1-CLTA 0 | WPMY1-TUBA1B-RELA 0

CC(=O)OCC[N+](C)(C)C [acetylcholine]
inactive: A549-ACTB-RAB5A 0 | A549-CANX-COX4 0 | A549-GM130-SQSTM1 0 | A549-TP53BP1-CLTA 0 | A549-TUBA1B-RELA 0 | HepG2-ACTB-RAB5A 0 | HepG2-CANX-COX4 0 | HepG2-GM130-SQSTM1 0 | HepG2-TP53BP1-CLTA 0 | HepG2-TUBA1B-RELA 0 | WPMY1-ACTB-RAB5A 0 | WPMY1-CANX-COX4 0 | WPMY1-GM130-SQSTM1 0 | WPMY1-TP53BP1-CLTA 0 | WPMY1-TUBA1B-RELA 0

Cc1cnc(C(=O)NCCc2ccc(S(=O)(=O)NC(=O)NC3CCCCC3)cc2)cn1 [glipizide]
inactive: A549-ACTB-RAB5A 0 | A549-CANX-COX4 0 | A549-GM130-SQSTM1 0 | A549-TP53BP1-CLTA 0 | A549-TUBA1B-RELA 0 | HepG2-ACTB-RAB5A 0 | HepG2-CANX-COX4 0 | HepG2-GM130-SQSTM1 0 | HepG2-TP53BP1-CLTA 0 | HepG2-TUBA1B-RELA 0 | WPMY1-ACTB-RAB5A 0 | WPMY1-CANX-COX4 0 | WPMY1-GM130-SQSTM1 0 | WPMY1-TP53BP1-CLTA 0 | WPMY1-TUBA1B-RELA 0

C/N=C(\NC#N)NCCSCc1nc[nH]c1C [cimetidine]
inactive: A549-ACTB-RAB5A 0 | A549-CANX-COX4 0 | A549-GM130-SQSTM1 0 | A549-TP53BP1-CLTA 0 | A549-TUBA1B-RELA 0 | HepG2-ACTB-RAB5A 0 | HepG2-CANX-COX4 0 | HepG2-GM130-SQSTM1 0 | HepG2-TP53BP1-CLTA 0 | HepG2-TUBA1B-RELA 0 | WPMY1-ACTB-RAB5A 0 | WPMY1-CANX-COX4 0 | WPMY1-GM130-SQSTM1 0 | WPMY1-TP53BP1-CLTA 0 | WPMY1-TUBA1B-RELA 0
